Source: PubChem (National Center for Advancing Translational Sciences (NCATS))
Sampled rows, rich in hits. Any-hit rate of the full collection: about 9.5%.
Pf growth 48h: P. falciparum growth inhibition at 48 hours (one generation); 310,000 compounds, 5.9% hits; P. falciparum luciferase growth in erythrocytes, 48 h; Potency, µM (doses to about 28.7 µM), actives largely listed as inhibitors
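Luciferase-expressing P. falciparum in infected erythrocytes (2% hematocrit, 0.1% parasitemia final) in RPMI 1640/0.5% Albumax were exposed to compound for 48 hours at 37 C, 5% CO2; growth read as luminescence.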
SARS PLpro yeast: blocks SARS-CoV papain-like protease in a yeast assay. S. cerevisiae expressing SARS-CoV PLpro, growth rescue. AID 485353. Potency, µM (top dose mostly 32.9 µM), usual class: activators. 330,000 compounds, 0.19% hits; calls by dose curve; note: nearly all actives have a fitted effect of over 55% in size
RE007 growth inh: less growth of the S. pombe RE007 Vpr strain; 360,000 compounds, 0.21% hits; Potency, µM (series often up to 92.2 µM), hits mostly inhibitors; AID 651644; S. pombe RE007 Vpr strain, BacTiter-Glo ATP luminescence, 24 h; active = well fitted falling curve with a large enough effect; inconclusive = small, poorly fitted or top-dose-only effect; inactive = no such curve, though single readings can be large or run the other way; note: nearly all actives have a fitted effect of over 50% in size
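Fission yeast strain RE007, carrying one chromosomally integrated HIV-1 vpr copy, was seeded at OD 0.01 in PMG+AL medium with 23 nL pinned compound. After 24 h at 30 °C and 99% humidity, viability was read by BacTiter-Glo luminescence.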
Pf growth 96h: P. falciparum growth inhibition at 96 hours | AID 504834 | Potency, µM (series often up to 28.7 µM), usual class: inhibitors | P. falciparum luciferase reporter growth, 96 h | 320,000 compounds, 6.9% hits
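Infected RBCs, 2% Hct / 0.05% parasitemia final; luciferase-reporter P. falciparum; cpd 96 h, 37 C, 5% CO2; luciferase detection reagent; luminescence.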
NS1 function inh: influenza NS1 inhibition. 270,000 compounds, 0.4% hits. Potency, µM (top dose mostly 46.1 µM). AID 2326; calls by dose curve; note: actives are rising curves; nearly all actives have a fitted effect of over 50% in size
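A cell-based growth assay was used: compounds that relieve NS1-induced slow growth of budding yeast raise OD600. Assay medium was yeast nitrogen base with ammonium sulphate and -URA supplement, pH 6.0, with 2% galactose.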
Hits are given with their value; i = inactive; ? = inconclusive; nt = no result shown; [ ] = another dose, or the depositor's remark. Unless noted, calls come from the whole dose curve; as a rule, active = well fitted inhibition curve with a large enough effect; inconclusive = small, poorly fitted or top-dose-only effect, or another doubt; inactive = no such curve, though single readings can be large or run the other way.

SMILES | Pf growth 48h | SARS PLpro yeast | RE007 growth inh | Pf growth 96h | NS1 function inh
CC(C)c1ccc(NC(=O)CCNS(=O)(=O)c2cc(Br)cnc2N)cc1 | i | i | i | i | i
CN(C(=O)COC(=O)/C=C/c1ccc(Cl)c(Cl)c1)c1c(N)n(Cc2ccccc2)c(=O)[nH]c1=O | ? | i | i | ? | nt
Cc1ccc(CC(=O)Nc2ccc(S(=O)(=O)Nc3ncccn3)cc2)cc1 | i | i | i | i | i
COc1ccc(NC(=O)c2ccc3c(c2)OCO3)cc1Cl | i | i | i | i | i
CCOC(=O)c1c(NC(=O)Nc2cccc(Cl)c2)sc(C)c1C | ? | i | i | nt | i
C/C(=N/Nc1nc(-c2ccccc2)cc(-c2ccccc2)n1)c1ccc(N)cc1 | ? | i | nt | ? | 7.9µM
S=c1[nH]nc(-c2ccncc2)n1/N=C/c1cn(-c2ccccc2)nc1-c1ccc(Cl)cc1 | ? | i | i | ? | ?
Cc1cc(OI)c(C(C)C)cc1-c1cc(C(C)C)c(OI)cc1C | ? | nt | nt | 6.75µM | nt
CCN1CCCC1CNC(=O)c1cn(C)c2ccc(S(=O)(=O)N3CCCCCC3)cc2c1=O (stereo unspecified) | i | i | i | i | i
CN1CCN(Cc2nc3cccc4c3c([n+]2[O-])-c2ccccc2-4)CC1 | nt | nt | nt | nt | i
CC1=C(C(=O)OC2CCC(C)CC2)C(c2ccc(O)c([N+](=O)[O-])c2)NC(=O)N1 (stereo unspecified) | i | i | i | ? | ?
Cc1cnc(NC(=O)c2cccc(S(=O)(=O)N3CC(C)OC(C)C3)c2)s1 (stereo unspecified) | ? | i | i | 13.1µM | nt
C[C@H](CC(C#N)(c1ccccc1)c1ccccc1)N1CCCCC1 | nt | nt | nt | nt | i
CC(C)c1ccccc1-n1c(SCC(=O)N2CCN(c3ccccc3)CC2)nnc1-c1cccnc1 | ? | i | i | 8.3µM | i
COc1ccc(Nc2nc(N3CCCC3)c3ccccc3n2)cc1 | 3.3µM | i | i | i | i
COc1ccc(Nc2ccc(OC)cc2)cc1 | ? | i | i | ? | i
O=C(CN1C(=O)COc2ccccc21)N(Cc1cccnc1)Cc1cccc(F)c1 | ? | i | i | i | i
O=C(O)C(Cc1c[nH]c2ccccc12)N1C(=O)C2C3c4ccccc4C(c4ccccc43)[C@@H]2C1=O (stereo partly specified) | i | i | i | ? | i
Cc1cc(NC(=O)c2ccccc2F)nc2c1c(=O)oc1ccccc12 | i | i | i | i | nt
Cc1ccc2[nH]c3c(NCCN4CCOCC4)ncnc3c2c1 | 4.1µM | i | i | i | i
COc1ccc(CCN2C(=S)N(c3ccc(Cl)cc3)C(=O)C2CC(N)=O)cc1OC (stereo unspecified) | 10µM | i | i | 12µM | i
CCOC(=O)c1c(NC(=O)c2ccccc2)sc2c(O)c(CN(CC)CC)ccc12 | 1.9µM | i | i | i | i
CCN1CCN(C(=O)CN(c2ccc(F)cc2)S(=O)(=O)c2ccc(OC)c(OC)c2)CC1 | i | i | i | 6.6µM | i
O=C(Nc1ccc2snnc2c1)N1CCSCC1 | i | i | i | i | i
O=C1C(NS(=O)(=O)c2cccs2)=C(N2CCN(c3cccc(Cl)c3)CC2)C(=O)c2ccccc21 | 12µM | i | i | nt | i
SMILES | Pf growth 48h | SARS PLpro yeast | RE007 growth inh | Pf growth 96h | NS1 function inh
CCCCC[C@@H]1[C@H]2[C@H]3C(=O)N(c4ccccc4)C(=O)[C@H]3CC(=O)[C@H]2[C@H](c2ccccc2)N1S(=O)(=O)c1ccc(C)cc1 | nt | nt | i | nt | nt
CCOc1ccccc1OCCC(=O)NNC(=O)Cn1nc(C)cc1C | i | i | i | i | nt
COc1cc(/C=C(\C#N)c2nc3ccccc3[nH]2)ccc1OC(=O)c1ccco1 | i | i | i | i | i
CN(CC(=O)Nc1ccc(OC(F)(F)F)cc1)C(=O)/C=C/c1cc2c(cc1[N+](=O)[O-])OCO2 | i | i | i | i | nt
O=C(COc1ccccc1)Nc1ccc2[nH]ncc2c1 | i | i | i | i | i
Cc1cccn2c(CN(C)C3CCOC3)c(C(=O)N3CCCCC3)nc12 (stereo unspecified) | i | i | i | ? | i
O=C(c1cccc(Cl)c1)N1CCC(N2CCC(C(=O)N3CCCC3)CC2)CC1 | ? | i | i | 14.7µM | i
CN1CCN(c2ccc(NC(=O)COc3ccccc3Cl)cc2)CC1 | i | i | i | i | i
O=C(O)CSc1cc(C(=O)c2cc(F)ccc2O)cn2c(=O)c3c(-c4ccccc4)csc3nc12 | 8.3µM | i | i | ? | i
COc1ccccc1-c1nnc2sc(-c3ccc(N(C)C)cc3)nn12 | ? | i | i | 12µM | i
COc1ccccc1N=NNc1ccc(S(=O)(=O)NC(C)=O)cc1 | nt | nt | i | nt | nt
Cc1ccc(NC(=O)N(Cc2cc3cc(C)cc(C)c3[nH]c2=O)CC2COCCO2)cc1 (stereo unspecified) | i | i | i | ? | i
O=C1NC[C@@H](c2ccccc2)OC(=O)[C@@H](Cc2ccc(F)cc2)CC/C=C/C[C@@H]1CC(=O)N(CCO)Cc1ccccc1 | nt | i | i | nt | nt
COc1cc(NC(C)CCCN)c2ncccc2c1 (stereo unspecified) | 0.41µM | nt | i | 0.33µM | nt
COC(=O)c1ccc(CS(=O)(=O)c2ccc(F)cc2)o1 | i | i | i | 5.2µM | i
CNC(=O)CSCc1cnn(-c2ccccc2)c1-n1cccc1 | nt | i | i | ? | i
C=CCOc1ccc(C2NC(=S)NC(c3ccccc3)=C2C(C)=O)cc1OC (stereo unspecified) | i | i | i | i | i
COc1ccc(C(C)(C)C)cc1NC(=O)c1ccoc1C | 11.7µM | i | i | 11.7µM | i
Oc1ccc(C23CCCC2C2(CCCC2)c2ccc(O)cc2O3)c(O)c1 (stereo unspecified) | ? | i | i | ? | nt
O=C(c1cccs1)N1CCC(c2nc3c(nnn3Cc3cccc(Cl)c3)c(=O)[nH]2)CC1 | 4.65µM | i | i | i | i
NC(=NCc1ccc(Cl)c(Cl)c1)NC(=O)c1nc(Cl)c(N)nc1N | nt | nt | nt | nt | i
CN(C)S(=O)(=O)c1ccc(C(=O)OCC2CCCO2)cc1 (stereo unspecified) | i | i | i | i | i
COc1cccc(O)c1CN1CCC(n2nccc2NC(=O)c2ccc3c(c2)OCO3)CC1 | 12µM | ? | i | i | i
Cc1cc(C)cc(NC(=O)c2ccc(CNc3c(N4CCCC4)c(=O)c3=O)cc2)c1 | ? | i | i | 0.522µM | i
COCCN(Cc1ccccc1)C(=O)c1c(C)nn(-c2ccccc2)c1C | i | i | i | ? | nt
SMILES | Pf growth 48h | SARS PLpro yeast | RE007 growth inh | Pf growth 96h | NS1 function inh
Cc1cccc(OCC(=O)Nc2ccc(N3CCCC3)cc2)c1C | 10.4µM | i | i | i | i
C/C(=N\NC(=O)c1ccncc1)c1ccc2ccccc2c1O | nt | nt | nt | nt | i
N#Cc1c(C(F)(F)F)cc(-c2ccccc2)nc1SCC(=O)Nc1sc2c(c1C#N)CCC2 | ? | i | i | 11.7µM | i
CN1CC(C(=O)c2ccccc2)C(c2ccccc2)C1 (stereo unspecified) | i | i | i | i | i
COC(=O)c1cccnc1Oc1ccccc1 | ? | i | i | 0.66µM | i
CN(Cc1ccccc1)C(=O)COC(=O)c1ccc[nH]c1=O | nt | i | i | nt | nt
CCOC(=O)c1ccc(N2C(=O)C(CC(N)=O)N(CCc3ccc(OC)c(OC)c3)C2=S)cc1 (stereo unspecified) | 15µM | i | i | i | i
Cc1ccccc1NC1=C/C(=N\S(=O)(=O)c2cccs2)c2ccccc2C1=O | 0.093µM | i | ? | nt | i
CCOC(=O)Cc1csc(SCC(=O)N2CCN(c3ccccc3)CC2)n1 | nt | i | i | nt | nt
COC(=O)C1=CN(Cc2cccs2)C=C(C(=O)OC)C1c1cccc(Cl)c1 | 9.3µM | i | i | ? | i
Cc1cc(C)c2oc(C(=O)Nc3ccc(S(=O)(=O)Nc4nccs4)cc3)cc(=O)c2c1 | ? | i | i | ? | i
COCCn1c(=O)[nH]c2cc(C(=O)NCCc3ccc(S(N)(=O)=O)cc3)ccc2c1=O | i | i | i | i | nt
CCN(C(=O)Cn1cnc2c1c(=O)n(C)c(=O)n2C)C1CCS(=O)(=O)C1 (stereo unspecified) | i | i | i | i | nt
c1ccc(CN2CC[C@@H](Nc3nccn4ccnc34)C2)cc1 | nt | nt | i | nt | nt
